# Assay results taken from PubChem BioAssay.
# Activity calls are given as the source filed them. The rule behind the calls is not given here. Where a SMILES comes first, the peptide text is derived from it. The star is where a group is joined. Boc = CC(C)(C)OC(=O)*
# System: Botulinum neurotoxin type F light chain protease (Clostridium botulinum)
# Assay: Botulinum neurotoxin type F light chain protease inhibition, multiplex microsphere flow cytometry, validation set (AID 588459)
# Settings: multiplex microsphere protease substrate cleavage assay, at 10 µM, active compounds read high
row,Compound,inhibition
1,Cc1cccc2c1CC(C)(C)N/C2=C\C(N)=O,1% (inactive)
2,Cc1ccc2nc(C)c3c(c2c1)OC(C(C)(Cl)Br)C3 (stereo not drawn),-0.4% (inactive)
3,O=C(CNC(=O)OCc1ccccc1)NC1CCCCCC1,-1% (inactive)
4,O=C(c1cc2cc(Br)ccc2o1)N1CCCCC1,5.3% (inactive)
5,COC(=O)c1cc(-c2ccc(OC)c(OC)c2)on1,6.2% (inactive)
6,CC(=O)NC(Cc1ccccc1)C(=O)OCC(=O)c1ccccc1 (stereo not drawn),-2.6% (inactive)
7,Cc1cc(C)cc(Nc2nc3c([nH]2)c(=O)n(C)c(=O)n3C)c1,-0.8% (inactive)
8,Cc1ccc2nc3c(cc(C(=O)NCC4CCCO4)c(=N)n3CCCOC(C)C)c(=O)n2c1 (stereo not drawn),3.3% (inactive)
9,COc1cc(C(=O)NCCc2c[nH]c3ccccc23)ccc1OCc1c(C)noc1C,3.6% (inactive)
10,CC(=O)N1CCN(c2ccc(OC[C@H]3CO[C@](Cn4ccnc4)(c4ccc(Cl)cc4Cl)O3)cc2)CC1,-2.2% (inactive)
11,Cc1oc2cc(O)ccc2c(=O)c1Oc1ccccc1Br,-1.1% (inactive)
12,COc1ccc(N2C(=O)[C@@H]3Cc4ccccc4CN3C2=O)cc1,1.7% (inactive)
13,O=C(CCCN1C(=O)/C(=C\c2cccs2)SC1=S)Nc1ccccn1,4% (inactive)
14,O=c1c2[nH]c3ccccc3c2ncn1CCC1=CCCCC1,4.3% (inactive)
15,CCCN1CCC(NC(=O)Nc2ccc(Br)cc2)CC1,0.5% (inactive)
16,CCOc1ccc(C(=O)C(C)=O)c(OCC)c1,4.3% (inactive)
17,O=C(Cc1ccccc1)NCC(=O)OCC(=O)c1ccccc1Cl,1% (inactive)
18,CN1CCCN(C(c2ccccc2)c2ccc(Cl)cc2)CC1 (stereo not drawn),3.2% (inactive)
19,COC(=O)C1=CN(Cc2cccs2)C=C(C(=O)OC)C1c1cccc(Cl)c1,-4.5% (inactive)
20,O=C(O)c1cc(-c2ccccc2)nc2ccccc12,-1.1% (inactive)
21,O=c1ccn([C@@H]2O[C@H](CO)[C@@H](O)[C@H]2O)c(=O)[nH]1,0.8% (inactive)
22,CC(C)=CCCC(C)CN1CCC(N2CCC(C(=O)N3CCCC3)CC2)CC1 (stereo not drawn),1.8% (inactive)
23,O=C(O)c1ccc(-c2ccc(O)c(F)c2)cc1,-6.5% (inactive)
24,Nc1ccc(S(=O)(=O)c2ccc(N)cc2)cc1,-2.8% (inactive)

# Target: Botulinum neurotoxin type A (Clostridium botulinum) (UniProt P0DPI0)
# Sequence (P0DPI0 whole entry, looked up): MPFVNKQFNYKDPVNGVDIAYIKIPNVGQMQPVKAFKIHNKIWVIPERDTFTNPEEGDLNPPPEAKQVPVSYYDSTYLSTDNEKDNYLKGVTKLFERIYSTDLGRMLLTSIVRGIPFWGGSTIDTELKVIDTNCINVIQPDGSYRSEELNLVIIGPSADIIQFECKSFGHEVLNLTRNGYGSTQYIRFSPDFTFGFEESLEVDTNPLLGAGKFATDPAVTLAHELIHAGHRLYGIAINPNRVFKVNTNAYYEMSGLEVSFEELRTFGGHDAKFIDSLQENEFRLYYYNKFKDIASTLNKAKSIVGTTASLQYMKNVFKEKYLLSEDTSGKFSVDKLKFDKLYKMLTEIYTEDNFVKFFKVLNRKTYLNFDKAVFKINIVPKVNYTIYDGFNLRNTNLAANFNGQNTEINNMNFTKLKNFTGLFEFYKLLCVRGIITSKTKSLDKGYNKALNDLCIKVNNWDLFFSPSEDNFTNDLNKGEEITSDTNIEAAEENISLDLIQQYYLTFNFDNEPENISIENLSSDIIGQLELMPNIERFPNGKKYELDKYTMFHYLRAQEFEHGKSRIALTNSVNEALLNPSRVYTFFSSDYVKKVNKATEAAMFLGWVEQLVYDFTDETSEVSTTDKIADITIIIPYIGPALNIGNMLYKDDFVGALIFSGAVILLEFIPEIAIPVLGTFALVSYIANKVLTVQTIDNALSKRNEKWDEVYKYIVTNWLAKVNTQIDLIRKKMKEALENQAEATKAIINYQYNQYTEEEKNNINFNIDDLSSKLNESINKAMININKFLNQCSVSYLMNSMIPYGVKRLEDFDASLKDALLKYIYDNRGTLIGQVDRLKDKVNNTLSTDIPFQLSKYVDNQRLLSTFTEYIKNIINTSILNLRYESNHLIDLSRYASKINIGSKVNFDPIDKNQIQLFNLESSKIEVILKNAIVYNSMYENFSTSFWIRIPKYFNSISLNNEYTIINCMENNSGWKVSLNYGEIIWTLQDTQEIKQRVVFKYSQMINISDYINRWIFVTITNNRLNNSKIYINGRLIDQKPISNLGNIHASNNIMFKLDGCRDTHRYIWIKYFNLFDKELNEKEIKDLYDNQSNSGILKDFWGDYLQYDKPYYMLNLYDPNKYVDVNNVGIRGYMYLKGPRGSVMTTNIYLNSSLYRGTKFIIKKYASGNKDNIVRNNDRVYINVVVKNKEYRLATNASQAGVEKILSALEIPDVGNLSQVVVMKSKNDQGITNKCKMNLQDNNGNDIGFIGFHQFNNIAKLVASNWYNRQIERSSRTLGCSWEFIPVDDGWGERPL
# Assay: BoNT/A light chain protease inhibitors, biochemical, multiplex microsphere flow cytometry, validation set (AID 588460)
# Settings: at 10 µM, active compounds read high
row,Compound,inhibition
1,CN1CCN(C2=Nc3cc(Cl)ccc3Nc3ccccc32)CC1,-0.4% (inactive)
2,CC[N+](C)(C)c1cccc(O)c1,-0.2% (inactive)
3,Cc1ccc(C(=O)O)cc1NC(=O)c1cccs1,0% (inactive)
4,CC(C)Oc1ccc(C(CC(=O)O)c2ccc(F)cc2)cc1 (stereo not drawn),2% (inactive)
5,Cc1cc(-c2nn(-c3ccccc3F)cc2CN2CCCC(O)C2)c(C)s1 (stereo not drawn),0.2% (inactive)
6,COc1ccc2[nH]c3c(c2c1)CCNC3C1CC=C(C)CC1 (stereo not drawn),0.2% (inactive)
7,CC(C)(C)OC(=O)N1CCCC1C(=O)NC(Cc1ccccc1)C(=O)O (stereo not drawn) (Boc-Pro-Phe-OH; configuration not given here),-0.8% (inactive)
8,O=C(/C=C/c1c[nH]c2ccccc12)c1cccc2ccccc12,2.4% (inactive)
9,CC(C)C[C@H]1C(=O)N2CCC[C@H]2[C@]2(O)O[C@](NC(=O)[C@@H]3C=C4c5cccc6[nH]c(Br)c(c56)CC4N(C)C3)(C(C)C)C(=O)N12 (stereo partly drawn),1.3% (inactive)
10,COc1ccc(C)cc1S(=O)(=O)Nc1ccc(F)cc1,-0.3% (inactive)
11,CC12CCC(C(=O)NCc3ccccn3)(OC1=O)C2(C)C (stereo not drawn),-1.3% (inactive)
12,CCC(=O)c1ccc(O)cc1,-0.4% (inactive)
13,Cc1cccc(C)c1NS(=O)(=O)c1ccc(NC(=O)c2ccc(Cl)c([N+](=O)[O-])c2)cc1,-0.2% (inactive)
14,O=C(NCCN1CCCCC1)c1c(O)c2ccccc2[nH]c1=O,0.4% (inactive)
15,S=C(NCc1ccccc1)NCc1cccc(CNC(=S)NCc2ccccc2)c1,0.7% (inactive)
16,Cc1cccc2c1CC(C)(C)N/C2=C\C(N)=O,1% (inactive)
17,Cc1ccc2nc(C)c3c(c2c1)OC(C(C)(Cl)Br)C3 (stereo not drawn),-0.5% (inactive)
18,O=C(CNC(=O)OCc1ccccc1)NC1CCCCCC1,-1.8% (inactive)
19,O=C(c1cc2cc(Br)ccc2o1)N1CCCCC1,-0.6% (inactive)
20,COC(=O)c1cc(-c2ccc(OC)c(OC)c2)on1,1.7% (inactive)

row,Compound,inhibition
1,CC(=O)NC(Cc1ccccc1)C(=O)OCC(=O)c1ccccc1 (stereo not drawn),-1.5% (inactive)
2,Cc1cc(C)cc(Nc2nc3c([nH]2)c(=O)n(C)c(=O)n3C)c1,0.5% (inactive)
3,Cc1ccc2nc3c(cc(C(=O)NCC4CCCO4)c(=N)n3CCCOC(C)C)c(=O)n2c1 (stereo not drawn),-0.1% (inactive)
4,COc1cc(C(=O)NCCc2c[nH]c3ccccc23)ccc1OCc1c(C)noc1C,-1.7% (inactive)
5,CC(=O)N1CCN(c2ccc(OC[C@H]3CO[C@](Cn4ccnc4)(c4ccc(Cl)cc4Cl)O3)cc2)CC1,-1.1% (inactive)
6,Cc1oc2cc(O)ccc2c(=O)c1Oc1ccccc1Br,-0.5% (inactive)
7,COc1ccc(N2C(=O)[C@@H]3Cc4ccccc4CN3C2=O)cc1,0.4% (inactive)
8,O=C(CCCN1C(=O)/C(=C\c2cccs2)SC1=S)Nc1ccccn1,5.2% (inactive)
9,O=c1c2[nH]c3ccccc3c2ncn1CCC1=CCCCC1,0.9% (inactive)
10,CCCN1CCC(NC(=O)Nc2ccc(Br)cc2)CC1,-1.7% (inactive)
11,CCOc1ccc(C(=O)C(C)=O)c(OCC)c1,1% (inactive)
12,O=C(Cc1ccccc1)NCC(=O)OCC(=O)c1ccccc1Cl,-2.5% (inactive)
13,CN1CCCN(C(c2ccccc2)c2ccc(Cl)cc2)CC1 (stereo not drawn),-1.8% (inactive)
14,COC(=O)C1=CN(Cc2cccs2)C=C(C(=O)OC)C1c1cccc(Cl)c1,-0.4% (inactive)
15,O=C(O)c1cc(-c2ccccc2)nc2ccccc12,-0.1% (inactive)
16,O=c1ccn([C@@H]2O[C@H](CO)[C@@H](O)[C@H]2O)c(=O)[nH]1,-0.2% (inactive)
17,CC(C)=CCCC(C)CN1CCC(N2CCC(C(=O)N3CCCC3)CC2)CC1 (stereo not drawn),-0.4% (inactive)
18,O=C(O)c1ccc(-c2ccc(O)c(F)c2)cc1,-1.7% (inactive)
19,Nc1ccc(S(=O)(=O)c2ccc(N)cc2)cc1,-2.5% (inactive)
